± gives the standard deviation of the averaged measurements.
Assays:
DLD1 [1] = experiment: cell viability (CellTiter-Glo) relative to plate median (fraction of plate median); higher = more viable cells; conditions: 5 µM; treatment time 24 h; reporter: 7TFP
How it was run: (§1)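 On parallel plates, a Tecan F500 reader recorded either firefly luciferase or CellTiterGlo luminescence. The plates held colorectal cancer cells stably transduced with lentiviral TCF/Wnt firefly luciferase reporters (7TFP or TCF4/Wnt), seeded in 384-well format and treated 24 h later with library compounds at a final 5 µM for 24 h. Per-well signals were normalised to the plate median (webcellHTS2, additive, no log transformation), and two independent replicates were averaged.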

HCT116 = experiment: as above; conditions: 5 µM; treatment time 24 h; reporter: TCF4/Wnt
How it was run: as §1

SW480 [2] = experiment: as above; conditions: 5 µM; treatment time 24 h; reporter: 7TFP
How it was run: as §1

DLD1 [3] = experiment: TCF/Wnt firefly luciferase reporter signal relative to plate median (fraction of plate median); higher = higher Wnt reporter signal; conditions: 5 µM; treatment time 24 h; reporter: 7TFP
How it was run: as §1

SW480 [4] = experiment: as above; conditions: 5 µM; treatment time 24 h; reporter: 7TFP
How it was run: as §1

| SMILES | cell viability (DLD1 [1]) | cell viability (HCT116) | cell viability (SW480 [2]) | TCF/Wnt firefly luciferase reporter signal (DLD1 [3]) | TCF/Wnt firefly luciferase reporter signal (SW480 [4]) |
| --- | --- | --- | --- | --- | --- |
| COc1ccc2c(c1)O[C@@H]1COc3cc(OC)c(OC)cc3[C@@H]1C2=O | 1.02 ± 0.067 | 0.841 ± 0.074 | 0.908 ± 0.037 | 0.979 ± 0.087 | 0.777 ± 0.046 |
| CO[C@@]1(NC(=O)C(C(=O)O)c2ccc(O)cc2)C(=O)N2C(C(=O)O)=C(CSc3nnnn3C)CO[C@@H]21 (stereo not given in full) | 1.06 | 1.02 ± 0.021 | 1.07 | 0.962 ± 0.097 | 1.06 ± 0.035 |
| CN[C@H]1CC[C@@H](c2ccc(Cl)c(Cl)c2)c2ccccc21 | 0.713 ± 0.26 | 0.386 ± 0.052 | 0.934 ± 0.22 | 0.796 ± 0.23 | 0.675 ± 0.15 |
| COc1cc(/C=C/C(=O)O)cc(OC)c1OC | 0.983 ± 0.016 | 0.961 ± 0.015 | 0.903 ± 0.056 | 0.827 ± 0.072 | 0.972 ± 0.0028 |
| C[C@@H]1Cc2cc(O)cc(O)c2C(=O)O[C@H](C)CC(=O)O[C@H](CO)CC(=O)O[C@H](C)Cc2cc(O)cc(O)c2C(=O)O[C@H](C)CC(=O)O1 | 1.04 ± 0.11 | 1.14 ± 0.035 | 1.01 ± 0.062 | 0.938 ± 0.028 | 1.05 ± 0.05 |
| COCCc1ccc(OCC(O)CNC(C)C)cc1 (stereo not given) | 1.14 ± 0.057 | 0.959 ± 0.025 | 1.01 ± 0.018 | 1.14 ± 0.042 | 1.055 ± 0.0071 |
| COc1ccc(C[C@H](N)C(=O)N[C@H]2[C@@H](O)[C@H](n3cnc4c(N(C)C)ncnc43)O[C@@H]2CO)cc1 | 0.892 ± 0.1 | 0.908 ± 0.04 | 0.9485 ± 0.00071 | 0.999 ± 0.03 | 1.05 ± 0.042 |
| COc1cc(NS(=O)(=O)c2ccc(N)cc2)ncn1 | 0.88 ± 0.0092 | 0.9455 ± 0.005 | 0.931 ± 0.037 | 0.99 ± 0.028 | 0.941 ± 0.028 |
| COC(=O)CC1C(C)(C)C(OC(C)=O)[C@@H]2[C@@H](OC(C)=O)[C@]34O[C@@]2(O)[C@]1(C)C3CC[C@]1(C)C4=CC(=O)O[C@H]1c1ccoc1 (stereo not given in full) | 1.02 ± 0.11 | 1.02 ± 0.098 | 1.04 | 1.01 ± 0.061 | 0.992 ± 0.026 |
| CCN(CC)CCOC(=O)C(Cc1cccc2ccccc12)CC1CCCO1 (stereo not given) | 1.095 ± 0.0071 | 1.02 ± 0.034 | 1.02 ± 0.033 | 0.874 ± 0.072 | 1.22 ± 0.37 |
| C[C@@H]1CC[C@H]2C(C)(C)[C@H]3C[C@@]12CC[C@@]3(C)O | 1.02 ± 0.029 | 1.07 ± 0.057 | 1.03 ± 0.021 | 1.03 ± 0.014 | 0.94 ± 0.083 |
| Nc1nc(=O)c2c([nH]1)NCC(CNc1ccc(C(=O)N[C@@H](CCC(=O)O)C(=O)O)cc1)N2C=O (stereo not given in full) | 1 ± 0.085 | 1.03 | 1.01 ± 0.019 | 1.02 ± 0.12 | 1.01 ± 0.028 |
| CCC[C@H](N[C@@H](C)C(=O)N1[C@H](C(=O)O)C[C@@H]2CCCC[C@@H]21)C(=O)OCC | 1.03 ± 0.05 | 1.08 ± 0.035 | 0.961 ± 0.037 | 0.982 ± 0.025 | 1.08 ± 0.078 |
| O=C(O)C1=CC(=C(c2ccc(O)c(C(=O)O)c2)c2ccc(O)c(C(=O)O)c2)C=CC1=O | 1.03 ± 0.14 | 1.03 ± 0.028 | 1.06 ± 0.05 | 0.996 ± 0.09 | 1.01 ± 0.049 |
| C[C@@H]1Cc2cc(O)cc(O)c2C(=O)O1 [6-Hydroxymellein] | 0.98 ± 0.0071 | 0.987 ± 0.018 | 1.015 ± 0.0071 | 0.927 ± 0.1 | 0.974 ± 0.037 |
| COc1c(O)cc(O)cc1O | 1.01 ± 0.04 | 0.694 ± 0.33 | 1.01 ± 0.021 | 1.09 ± 0.064 | 1.03 ± 0.042 |
| COC(=O)C[C@H]1C2(C)CC34OC5(C)O[C@@]6([C@H](OC(C)=O)C(OC(C)=O)[C@]7(C)C(/C(=C(/O)C(C)C)C(=O)O[C@H]7c7ccoc7)[C@@]6(O5)[C@H](OC(C)=O)[C@@]3(O)C2OC(=O)C(C)C)[C@]14C (stereo not given in full) | 1.02 ± 0.021 | 0.959 ± 0.1 | 1.01 ± 0.021 | 1.05 ± 0.14 | 1.08 |
| OC(CCN1CCCCC1)(c1ccccc1)C1CCCCC1 (stereo not given) | 0.963 ± 0.03 | 0.932 ± 0.033 | 0.945 ± 0.052 | 0.855 ± 0.052 | 0.917 ± 0.018 |
| CC(=O)O[C@H]1C[C@@H](O)C(C)(C)[C@@H]2C[C@@H](OC(C)=O)[C@]3(C)[C@H](CC[C@@]4(C)[C@@H](c5ccoc5)OC(=O)[C@H]5O[C@@]534)[C@@]12C | 1.04 ± 0.069 | 0.947 ± 0.066 | 0.945 ± 0.016 | 1.04 ± 0.067 | 0.978 ± 0.011 |
| NNCCc1ccccc1 | 0.995 ± 0.11 | 0.943 ± 0.069 | 0.98 ± 0.042 | 1.26 ± 0.2 | 1.22 ± 0.014 |
| CC(=O)OCC(=O)[C@@]1(O)CC[C@H]2[C@@H]3CCC4=CC(=O)CC[C@]4(C)[C@H]3[C@@H](O)C[C@@]21C | 1.04 ± 0.077 | 1.08 ± 0.057 | 1.04 ± 0.05 | 1.05 | 1.07 ± 0.064 |
| CCC(=O)C1(C)OC1C(C)CC(C)C1OC(=O)CC2(O)CC=C(C)C(O2)/C(C)=C/CCCC(OC2CC(OC(N)=O)C(O)C(C)O2)/C=C/C(C)C(O)C1C (stereo not given) [Irumamycin] | 1.07 ± 0.099 | 1.04 ± 0.035 | 1 ± 0.025 | 1.07 ± 0.078 | 1.02 ± 0.034 |
| CC12CCC3C(CC3(C)C)C(C)(CCC1=O)O2 (stereo not given) | 0.908 ± 0.033 | 0.972 ± 0.069 | 0.892 ± 0.016 | 0.883 ± 0.23 | 0.889 ± 0.13 |
| Clc1ccc(C(c2ccccc2Cl)C(Cl)Cl)cc1 (stereo not given) | 0.937 ± 0.013 | 0.895 ± 0.15 | 0.981 ± 0.041 | 1.11 ± 0.021 | 1.03 ± 0.17 |
| CCCCCCCCCCCC[C@H](O)[C@@H]1CC[C@@H]([C@@H](O)CCCCCCCC(=O)CC[C@@H](O)CC2=C[C@H](C)OC2=O)O1 [annocherin] | 0.904 ± 0.09 | 0.871 ± 0.082 | 0.921 ± 0.093 | 0.843 ± 0.12 | 0.855 ± 0.32 |
| COc1cc(-c2cc(=O)c3c(O)c(OC)c(OC)c(OC)c3o2)cc(OC)c1OC | 0.948 ± 0.073 | 1.06 ± 0.098 | 0.956 ± 0.02 | 1.02 ± 0.028 | 0.936 ± 0.021 |
| C[N+](C)(C)CCO.[Cl-] | 0.975 ± 0.0071 | 1.01 ± 0.068 | 0.929 ± 0.045 | 1.03 ± 0.021 | 1.1 ± 0.042 |
| CC(C)(C)NCC(O)c1ccc(O)c(CO)c1 (stereo not given) | 0.952 ± 0.096 | 1.07 ± 0.092 | 0.922 ± 0.0057 | 1.06 ± 0.014 | 0.995 ± 0.14 |
| O=C1CC2(CCCC2)CC(=O)N1CCCCN1CCN(c2ncccn2)CC1 | 1.02 ± 0.028 | 0.895 ± 0.14 | 0.995 ± 0.021 | 1.07 ± 0.078 | 1.08 ± 0.021 |
| C#C[C@]1(O)CC[C@H]2[C@@H]3CCC4=CC(=O)CC[C@@H]4[C@H]3CC[C@@]21C | 1.15 ± 0.085 | 0.9935 ± 0.0092 | 1.04 ± 0.064 | 0.847 ± 0.27 | 0.931 ± 0.03 |

— the supplement of paper PMC6522484
